Source: PubChem BioAssay (NCATS)
Results filed as inconclusive are left out. Active and inactive are the calls of the source. Unless noted, calls follow the shape of the dose curve; as a rule, active = well fitted curve in the direction sought with a large enough effect; inconclusive = small, poorly fitted or top-dose-only effect, or another doubt; inactive = no such curve, though single readings can be large; an effect the other way counts as inactive or inconclusive.

Legend:
[1] = Cell Viability - BJ (AID 421; calls by dose curve;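 also: potency is read from the fitted curve at half-maximal effect; cells exposed to compound for 40 hours at 37 °C before readout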); conditions: BJ fibroblast viability, qHTS
How it was run: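 Normal human BJ foreskin fibroblasts, 1500/well in complete medium, treated 40 hr at 37 °C. Cellular ATP by CellTiter-Glo luminescence; normalized to DMSO and 100 uM tamoxifen, AC50 from Hill fit.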

[2] = Cell Viability - Jurkat (AID 426;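 active = dose-dependent loss of cell ATP signal giving a full or clear fitted curve, ranked by lower potency value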; also: potency is read from the fitted curve at half-maximal effect); conditions: qHTS
How it was run: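 Cytotoxicity was scored as loss of cellular ATP, measured by luciferase-based luminescence, in Jurkat clone E6-1 cells after 40 h compound treatment; tamoxifen and doxorubicin served as positive controls.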

[3] = Cell Viability - Hek293 (AID 427;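 active = compounds whose dose-response curve shows a full or clear partial loss of cell viability, called from curve shape rather than a numeric limit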;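 also: potency is read from the fitted curve at half-maximal effect; cells exposed to compound for 40 hours at 37 °C before reading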); conditions: qHTS
How it was run: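 HEK293 cells in complete medium were exposed to compound for 40 hr at 37 °C, then cellular ATP was read by CellTiter-Glo luminescence. Data were normalized to DMSO (basal) and 100 uM tamoxifen (100% inhibition), and AC50 came from Hill fits.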

[4] = Cell Viability - HepG2 (AID 433; calls by dose curve;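 also: potency is read from the fitted curve at half-maximal effect; potency for ATP loss meaning cytotoxicity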); conditions: qHTS
How it was run: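 HepG2 cells, 1500 per well, treated 40 hr at 37 °C in complete medium; viability from intracellular ATP by CellTiter-Glo luminescence. Normalized to DMSO and 100 uM tamoxifen; AC50 from Hill fit of qHTS concentration-response.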

[5] = Cell Viability - MRC5 (AID 434; calls by dose curve;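 also: potency is read from the fitted curve at half-maximal effect; potency reflects cytotoxicity seen as loss of intracellular ATP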); conditions: MRC5 lung fibroblast viability, qHTS
How it was run: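 ATP luminescence read-out (CellTiter-Glo, 20 min RT) after 40 hr, 37 °C compound exposure of 1500 MRC5 cells/well. Data normalized to DMSO (basal) and 100 uM tamoxifen (100% inhibition); AC50 from standard Hill equation.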

[6] = Cell Viability - SK-N-SH (AID 435; calls by dose curve;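 also: potency is read from the fitted curve at half-maximal effect; compound exposure lasted 40 h at 37 °C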); conditions: SK-N-SH neuroblastoma cell viability qHTS
How it was run: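 SK-N-SH neuroblastoma cells (1500/well) treated 40 h at 37 °C in complete medium; viability read as cellular ATP by CellTiter-Glo luminescence. Normalized to DMSO and 100 uM tamoxifen; AC50 from Hill fits of qHTS concentration-response.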

[7] = Cell Viability - N2a (AID 540);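 also: plate controls were DMSO alone for no effect and tamoxifen control for full effect; nearly all actives have a fitted effect of over 45% in size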
How it was run: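 In this qHTS cytotoxicity screen, ATP-dependent luciferase luminescence reports viable N2a cells after a 40 hr compound exposure in complete culture medium. Potencies are AC50 values from standard Hill equation fits.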

[8] = Cell Viability - SH-SY5Y (AID 544); conditions: SH-SY5Y neuroblastoma cell viability; at 92.2 µM (top of the series);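 also: 0% = DMSO alone and -100% = 100 µM tamoxifen; nearly all actives have a fitted effect of over 55% in size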
How it was run: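 Quantitative HTS in SH-SY5Y neuroblastoma cells, 40 hr treatment at 37 °C, ATP content by luciferase luminescence; AC50 from Hill fits.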

[9] = Cell Viability - Renal Proximal Tubule (AID 545);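 also: 0% = DMSO only and -100% = 100 µM tamoxifen; nearly all actives have a fitted effect of over 40% in size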
How it was run: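 Rat renal proximal tubule primary cells, 1000/well, exposed to compounds for 40 hr at 37 °C in complete medium; cellular ATP read by CellTiter-Glo luminescence. AC50 from concentration-response fitted with standard Hill equation.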

[10] = Cell Viability - Mesenchymal (AID 546);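 also: cells exposed to compound for 40 hours before reading; 0% = DMSO only and -100% = 100 µM tamoxifen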
How it was run: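 Human renal mesenchymal cells (glomerulus-derived), 1000 cells/well, 5 hr 37 °C pre-incubation; compound 40 hr, 37 °C; CellTiter-Glo, 20 min RT; luminescence; AC50 via Hill equation.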

[11] = Cellular Toxicity (caspase-3) HepG2 (AID 654);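 also: cells exposed to compound for 16 hours before reading; 0% = DMSO alone and 100% = caspase signal from 100 µM tamoxifen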
How it was run: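 Concentration-response AC50 values reflect caspase-3/7 induction in HepG2 cells after 16 hours of compound exposure, quantified by luminescence from liberated aminoluciferin and referenced to 100 uM tamoxifen as full stimulation.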

[12] = Cellular Toxicity (caspase-3) Jurkat (AID 655);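 also: cells exposed to compound for 16 h at 37 °C before reading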
How it was run: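 Jurkat cells (5000/well) in complete medium exposed 16 h at 37 C; caspase-3/7 activity read by Caspase-Glo luminescence after 20 min at room temperature. Normalized to DMSO and 100 uM tamoxifen; AC50 from Hill fits.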

[13] = Cellular Toxicity (caspase-3) HUV-EC-C (AID 656);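 also: 0% = DMSO basal and 100% = 100 µM tamoxifen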
How it was run: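 HUV-EC-C cells (1000/well) in complete medium, compound-treated 16 h at 37 °C; caspase-3/7 activity read by Caspase-Glo 3/7 luminescence. Normalized to DMSO (basal) and 100 uM tamoxifen (100%); AC50 from Hill-equation concentration-response fits.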

[14] = Cellular Toxicity (caspase-3) SHSY5Y (AID 657)
How it was run: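 SH-SY5Y human neuroblastoma cells, 1500/well, exposed to compound for 16 hours at 37 °C in complete medium. Caspase-3/7 activity read by Caspase-Glo luminescence after 1 hr at room temperature, normalized to DMSO and 10 uM staurosporine; AC50 from Hill fit.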

[15] = Cellular Toxicity (caspase-3) BJ (AID 658);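 also: 0% = DMSO basal and 100% = 10 µM staurosporine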
How it was run: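 qHTS, BJ fibroblasts, 1000 cells/well; 5 hr preincubation, 16 hr compound, 37 °C; Caspase-Glo 3/7 reagent, 1 hr RT; luminescence. DMSO = 0%, 10 uM staurosporine = 100%. Hill-equation AC50.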

[16] = Cellular Toxicity (caspase-3) MRC-5 (AID 659);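 also: 0% = DMSO basal and 100% = 10 µM staurosporine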
How it was run: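 MRC-5 fibroblasts, 1500/well; 16 h cpd, 37 °C; Caspase-Glo 3/7, 1 h RT; lumi read. Norm: DMSO = 0%, 10 uM staurosporine = 100%. Hill-fit AC50 from qHTS conc-response.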

[17] = Cellular Toxicity (caspase-3) Mesangial (AID 660);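 also: cells exposed to compound for 16 h before the caspase read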
How it was run: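 AC50 values come from Hill-equation fits of caspase 3/7 activation, measured as Caspase-Glo luminescence in human glomerular mesangial cells exposed to compound for 16 h at 37 °C; 100% set by 100 uM tamoxifen.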

[18] = Cellular Toxicity (caspase-3) SK-N-SH (AID 661);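 also: 0% = DMSO basal and 100% = 10 µM staurosporine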
How it was run: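 Apoptosis readout in SK-N-SH neuroblastoma: Caspase-Glo 3/7 luminescence following 16 hr treatment in complete culture medium. Normalization used DMSO and 10 uM staurosporine controls.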

[19] = Cellular Toxicity (caspase-3) H-4-II-E (AID 663);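 also: cells exposed to compound for 16 hr before readout; 0% = DMSO basal and 100% = 100 µM tamoxifen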
How it was run: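 H-4-II-E rat hepatoma, 1500 cells/well, 5 hr settle at 37 °C; compound 16 hr, 37 °C, complete medium; Caspase-Glo 3/7, 20 min RT; luminescence. DMSO = 0%, 100 uM tamoxifen = 100%; Hill-equation AC50.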

[20] = Cellular Toxicity (caspase-3) Hek293 (AID 664);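 also: cells exposed to compound for 16 h at 37 °C before readout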
How it was run: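 Apoptosis readout: Caspase-Glo 3/7 signal in human HEK293 cells following 16-hour compound incubation. Responses scaled between DMSO baseline and 100 uM tamoxifen.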

[21] = Cellular Toxicity (caspase-3) N2a (AID 665);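 also: compound exposure lasted 16 h at 37 °C before readout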
How it was run: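 Concentration-response qHTS: compound-induced caspase-3/7 luminescence in N2a cells (16 h, 37 °C), relative to DMSO and 10 uM staurosporine controls; AC50 obtained using the standard Hill equation.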

[22] = Cellular Toxicity (caspase-3) NIH 3T3 (AID 666);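 also: caspase signal read after 16 h compound exposure; 0% = DMSO basal and 100% = 100 µM tamoxifen stimulation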
How it was run: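 Activity: caspase-3/7 induction, NIH 3T3 cells, 16 hr treatment at 37°C, luminescent Caspase-Glo detection; AC50 via Hill equation.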

[23] = Cellular Toxicity (caspase-3) Renal Proximal Tubule (AID 667);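 also: cells exposed to compound for 16 hours at 37 °C before detection; 0% = DMSO basal and 100% = 10 µM staurosporine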
How it was run: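 Freshly isolated primary rat kidney proximal tubule cells, 1000/well, treated 16 hr at 37 °C, then Caspase-Glo 3/7 luminescence after 1 hr. Normalized to DMSO and 10 uM staurosporine; AC50 from Hill fit.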

[24] = MultiTox-Fluor Cytotoxicity Assay - LYMP1-001 - Dead Cells (AID 946);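 also: 0% = DMSO and 100% = tetraoctylammonium bromide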
How it was run: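 LYMP1-001 lymphoblastoid cells (2500/well) treated 16 h at 37 C. Dead-cell protease cleavage of bis-AAF-R110 read at Ex/Em 485/520. Normalized to DMSO and 15 uM tetraoctylammonium bromide; AC50 from Hill fits.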

[25] = MultiTox-Fluor Cytotoxicity Assay - LYMP1-001 - Live Cells (AID 947);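 also: 0% = DMSO only and full inhibition = tetraoctylammonium bromide control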
[26] = Cell Viability - LYMP1-002 - Assay at 16 hr (AID 948);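 also: 0% = DMSO alone and full effect = 92 µM tetraoctylammonium bromide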
How it was run: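 LYMP1-002 human lymphoblastoid cells, 2500/well, were treated with compounds for 16 hr at 37 C in complete medium. Viability was read as intracellular ATP by CellTiter-Glo luminescence, and AC50 was derived from a Hill fit to concentration-response data.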

[27] = MultiTox-Fluor Cytotoxicity Assay - LYMP1-002 - Live Cells (AID 955); also: % is scaled to controls: 0 for no effect and ±100 for the full control effect
How it was run: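 In this qHTS viability format, lymphoblastoid cells (LYMP1-002, human) received compound for 16 hr at 37 C. Fluorogenic GF-AFC cleavage by viable cells was detected at 405/510 nm after 1 h at room temperature.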

[28] = MultiTox-Fluor Cytotoxicity Assay - LYMP1-002 - Dead Cells (AID 960);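 also: 0% = DMSO and 100% = tetraoctylammonium bromide; nearly all actives have a fitted effect of over 60% in size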
How it was run: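 Concentration-dependent increases in membrane-leaked protease activity are quantified in LYMP1-002 cells after 16 hr treatment; values are normalized against DMSO and tetraoctylammonium bromide (15 uM) controls and AC50 derived by Hill modeling.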

[29] = MultiTox-Fluor Cytotoxicity Assay - LYMP1-003 - Dead Cells (AID 961);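 also: 0% = DMSO and 100% = tetraoctylammonium bromide; nearly all actives have a fitted effect of over 70% in size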
How it was run: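 LYMP1-003 human lymphoblastoid cells (2500/well) exposed to compound 16 h at 37 C in complete medium; dead-cell protease read with bis-AAF-R110 fluorescence (Ex/Em 485/520) after 60 min at room temperature. Normalized to DMSO and 15 uM tetraoctylammonium bromide; AC50 from Hill fit.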

[30] = MultiTox-Fluor Cytotoxicity Assay - LYMP1-003 - Live Cells (AID 962);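 also: 0% = DMSO only and full loss = 92 µM tetraoctylammonium bromide; cytotoxic hits lower the live-cell protease signal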
How it was run: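 Human lymphoblastoid line LYMP1-003 in complete culture medium, treated 16 hr with titrated compounds. Viable cells quantified via cell-permeant GF-AFC substrate fluorescence; AC50 derived by Hill fitting.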

[31] = Cell Viability - LYMP1-003 - Assay at 24 hr (AID 963);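 also: plate controls were DMSO only for no effect and tetraoctylammonium bromide positive control for full effect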
How it was run: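 The lymphoblastoid line was treated with titrated compounds for 24 hours, and viable cell number estimated from luciferase-based ATP luminescence.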

[32] = Cell Viability - LYMP2-003 (AID 965);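 also: cells exposed to compounds for 24 h before reading; 0% = DMSO only and full effect = 92 µM tetraoctylammonium bromide; nearly all actives have a fitted effect of over 50% in size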
How it was run: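 Human lymphoblastoid LYMP2-003 cells, 2500/well, exposed to compounds for 24 h at 37 C in complete medium. Viability read as intracellular ATP by CellTiter-Glo luminescence; AC50 from Hill-equation fits of qHTS concentration-response data.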

[33] = Cell Viability - LYMP2-004 (AID 966);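 also: plate controls were DMSO only for no effect and tetraoctylammonium bromide control for full effect; nearly all actives have a fitted effect of over 65% in size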
How it was run: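 Viable-cell number estimated from ATP luminescence (CellTiter-Glo) in 2500 human lymphoblastoid cells/well after 24 hr at 37 C with compound. AC50 fitted to the standard Hill equation.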

[34] = Cell Viability - LYMP2-005 (AID 967);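 also: plate controls were DMSO only for no effect and 92 µM tetraoctylammonium bromide control for full effect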
How it was run: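 Human lymphoblastoid LYMP2-005 cells, 2,500 per well in complete medium, rested 5 h at 37C then compound-treated 24 h at 37C. Intracellular ATP read by CellTiter-Glo luminescence after 30 min at room temperature; AC50 from Hill-equation fits of concentration-response data.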

[35] = Cell Viability - LYMP2-009 (AID 968);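 also: 0% = DMSO alone and the full-kill end = tetraoctylammonium bromide at 92 µM; nearly all actives have a fitted effect of over 55% in size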
[36] = Cell Viability - LYMP2-011 (AID 969);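 also: 0% = DMSO only and full inhibition = 92 µM tetraoctylammonium bromide; nearly all actives have a fitted effect of over 60% in size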
How it was run: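 Cells seeded at 2500 per well rest 5 hr before compound addition, then incubate 24 hr at 37 C. CellTiter-Glo reagent is added for 30 min at room temperature before luminescence detection.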

[37] = Cell Viability - LYMP2-013 (AID 970);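 also: 0% = DMSO only and full inhibition = tetraoctylammonium bromide control; nearly all actives have a fitted effect of over 55% in size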
How it was run: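 In complete culture medium, human lymphoblastoid cells were dosed for 24 hr at 37 C, with tetraoctylammonium bromide (6.4pM to 92 uM) as positive control. Viability reflects luciferase-based ATP signal; AC50 derived from concentration-response curves.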

[38] = Cell Viability - LYMP2-015 (AID 971);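 also: 0% = DMSO only and full effect = 92 µM tetraoctylammonium bromide; nearly all actives have a fitted effect of over 55% in size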
How it was run: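 AC50 values reflect Hill-model fits of ATP-based luminescence (CellTiter-Glo) from a human lymphoblastoid line, 2500 cells/well, treated 24 hr at 37 C.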

[39] = Cell Viability - LYMP2-017 (AID 972)
How it was run: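 In this qHTS format, lymphoblastoid cells in complete medium receive test compound for a day at 37 C before ATP content is quantified by luciferase luminescence. Reported AC50 figures come from standard Hill-equation curve fitting.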

[40] = Cell Viability - LYMP2-019 (AID 973)
How it was run: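 AC50 values come from Hill-equation modelling of qHTS concentration-response curves, where viability is measured as luciferase-based ATP luminescence in the lymphoblastoid line after 24 hr compound exposure in complete culture medium.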

[41] = Cell Viability - LYMP2-021 (AID 974)
How it was run: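 In qHTS format, compounds are tested against 2500 lymphoblastoid cells per well for 24 h; viable cell number is inferred from ATP-driven luciferase light, and Hill-equation fitting yields AC50 values.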

CO[C@H]1/C=C/O[C@@]2(C)Oc3c(C)c(O)c4c(O)c(c(/C=N/N5CCN(C)CC5)c(O)c4c3C2=O)NC(=O)/C(C)=C\C=C\[C@H](C)[C@H](O)[C@@H](C)[C@@H](O)[C@@H](C)[C@H](OC(C)=O)[C@@H]1C
active: viability change, negative = cytotoxic [8] -92.1%
inactive: Potency [1] > 92 µM | Potency [2] > 92 µM | Potency [3] > 92 µM | Potency [4] > 92 µM | Potency [5] > 92 µM | Potency [6] > 92 µM | outcome [7] | outcome [9] | outcome [10] | outcome [11] | outcome [12] | outcome [13] | outcome [14] | outcome [15] | outcome [16] | outcome [17] | outcome [18] | outcome [19] | outcome [20] | outcome [21] | outcome [22] | outcome [23] | outcome [24] | outcome [25] | outcome [26] | outcome [27] | outcome [28] | outcome [29] | outcome [30] | outcome [31] | outcome [32] | outcome [33] | outcome [34] | outcome [35] | outcome [36] | outcome [37] | outcome [38] | outcome [39] | outcome [40] | outcome [41]
